# Experimental data as given in PubChem BioAssay (Tox21).
# Records with an inconclusive call do not appear. Entries that show only a call come without a potency. The source made the active and inactive calls. Unless noted, calls come from the whole dose curve; as a rule, active = well fitted curve in the direction sought with a large enough effect in the repeat runs; inconclusive = weak or mixed curves; inactive = no such curve, though single readings can be large; an effect the other way counts as inactive or inconclusive.
# Key:
# [1] = A CellTox Green Cytotoxicity Assay to monitor cytotoxicity in HEK293 cells - 32 hour (AID 1224881); note: nearly all actives have a fitted effect of over 40% in size; note: potency is the fitted concentration of half-maximal effect
# Procedure, shortened: (§1)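 Fluorescence from a DNA-binding dye excluded by viable cells was measured repeatedly in the same HEK293 wells (600 cells/well) during continuous compound exposure at 37 C. Each assay gives one read point: 0, 8, 16, 24, 32 or 40 h.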
# [2] = A CellTox Green Cytotoxicity Assay to monitor cytotoxicity in HepG2 cells - 0 hour (AID 1224882); note: nearly all actives have a fitted effect of over 35% in size
# Procedure, shortened: (§2)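 Real-time cytotoxicity: fluorescence of a cell-impermeant cyanine dye binding DNA of dead HepG2 cells, measured repeatedly (0–40 h) during compound exposure at 37 C. Cells seeded 600/well with reagent, dosed after 5 h.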
# [3] = A CellTox Green Cytotoxicity Assay to monitor cytotoxicity in HepG2 cells - 32 hour (AID 1224883); note: nearly all actives have a fitted effect of over 50% in size; note: potency is the fitted concentration of half-maximal effect
# Procedure, shortened: as §2
# [4] = A CellTox Green Cytotoxicity Assay to monitor cytotoxicity in HEK293 cells - 8 hour (AID 1224884); note: nearly all actives have a fitted effect of over 35% in size
# Procedure, shortened: as §1
# [5] = qHTS RealTime-Glo MT Cell Viability Assay in HepG2 cells - 16 hour (AID 1224885); note: nearly all actives have a fitted effect of over 50% in size
# Procedure, shortened: (§3)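 Tox21 10K library screened in qHTS format on HepG2 cells carrying RealTime-Glo reagents. Compounds were added after a 5 h preincubation, and the luminescent signal from continuous culture was measured repeatedly during 40 h treatment.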
# [6] = qHTS RealTime-Glo MT Cell Viability Assay in HEK293 cells - 24 hour (AID 1224886); note: top concentration of the series differs between compounds; nearly all actives have a fitted effect of over 50% in size
# Procedure, shortened: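 Luminescence generated by NanoLuc from substrate produced by living HEK293 cells served as the viability signal. Each value reflects the reading at its stated time point during continuous 40 h compound exposure at 37 C.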
# [7] = qHTS RealTime-Glo MT Cell Viability Assay in HEK293 cells - 8 hour (AID 1224887); note: top concentration of the series differs between compounds; nearly all actives have a fitted effect of over 50% in size
# Procedure, shortened: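 Luminescence, which tracks viable cell number through reduction of the prosubstrate to a NanoLuc substrate, was read over continuous 37 C culture. Cells (600/well) were premixed with reagent and rested 5 h before 23 nL of compound in DMSO was pinned.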
# [8] = A CellTox Green Cytotoxicity Assay to monitor cytotoxicity in HEK293 cells - 16 hour (AID 1224888); note: nearly all actives have a fitted effect of over 35% in size
# Procedure, shortened: as §1
# [9] = qHTS RealTime-Glo MT Cell Viability Assay in HepG2 cells - 0 hour (AID 1224889); note: nearly all actives have a fitted effect of over 50% in size
# Procedure, shortened: as §3
# [10] = qHTS assay to identify small molecule antagonists of the estrogen receptor alpha (ER-alpha) signaling pathway using the BG1 cell line in the presence of 0.1 nM 17-beta-estradiol - cell viability counter screen (AID 1259241); note: nearly all actives have a fitted effect of over 40% in size
# Procedure, shortened: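 Cells were plated and left 24 hr, compounds in DMSO were pinned in, 17beta-estradiol was added to 0.1 nM final, and after 22 hr CellTiter-Fluor reagent was added for 30 min before fluorescence was read.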
# [11] = qHTS assay to identify small molecule antagonists of the androgen receptor (AR) signaling pathway using the MDA cell line in the presence of 0.5 nM R1881 - cell viability counter screen (AID 1259242); note: nearly all actives have a fitted effect of over 45% in size
# Procedure, shortened: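 Live-cell protease activity was measured by CellTiter-Fluor fluorescence after 30 min. Before that, MDA-kb2 MMTV-luciferase cells had 16 hr at 37C without CO2, exposed to test compounds and 0.5 nM R1881 final.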
# [12] = biological target: Estrogen receptor (Homo sapiens) (UniProt P03372); assay: qHTS assay to identify small molecule antagonists of the estrogen receptor alpha (ER-alpha) signaling pathway using the BG1 cell line in the presence of 0.1 nM 17-beta-estradiol (AID 1259244); note: nearly all actives have a fitted effect of over 50% in size
# Procedure, shortened: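 Luciferase luminescence (ONE-Glo, 30 min at room temperature) was read after 22 hr at 37C exposure to compounds plus 17beta-estradiol at 0.1 nM final. Cells were VM7Luc4E2 with endogenous ER-alpha and an ERE-driven luciferase, pre-cultured 5 days in hormone-depleted medium.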
# [13] = qHTS assay to identify small molecule HDAC inhibitors (AID 1259364); note: top concentration of the series differs between compounds; nearly all actives have a fitted effect of over 45% in size
# Procedure, shortened: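 Luminescence read after 30 min room-temperature HDAC-Glo incubation measures cellular class I/II HDAC activity. Compounds were applied for 2 hr at 37 C to HCT-116 wild-type cells seeded the day before.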
# [14] = qHTS assay to identify small molecule HDAC inhibitors - cell viability counter screen (AID 1259365)
# Procedure, shortened: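 Counter screen in wild-type HCT-116 cells: compounds dissolved in DMSO are pin-transferred onto overnight-plated cells and left 2hr at 37C. ATP-based CellTiter-Glo luminescence then measures viable cells.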
# [15] = qHTS assay to identify small molecule agonists of the sonic hedgehog signaling (Shh) pathway - cell viability counter screen (AID 1259366); note: nearly all actives have a fitted effect of over 50% in size
# Procedure, shortened: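 Cells are plated at 2,000 per well and left 4hr at 37C, 5% CO2 before compound addition. After 23hr of treatment, CellTiter-Fluor reagent is added for 1hr at 37C and fluorescence is measured.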
# [16] = qHTS assay to identify small molecule antagonists of the sonic hedgehog signaling (Shh) pathway - cell viability counter screen (AID 1259367); note: nearly all actives have a fitted effect of over 55% in size; note: potency is the fitted concentration of half-maximal effect
# Procedure, shortened: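 Tox21 library chemicals were tested on a Gli1-Luc NIH/3T3 clone (2,000 cells/well) stimulated by conditioned medium; viability was quantified as fluorescence from CellTiter-Fluor reagent added at 23 hr.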
# [17] = qHTS assay to identify small molecule agonists of the sonic hedgehog signaling (Shh) pathway (AID 1259368; calls by dose curve;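 note: NIH/3T3-derived 3T3Gli1-Luc cells carrying a stable Gli1-driven firefly luciferase reporter; series mostly up to about 92 µM; nearly all actives have a fitted effect of over 15% in size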)
# Procedure, shortened: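 Luminescence was read after 30 min at room temperature with luciferase reagent. Before that, 3T3Gli1-Luc cells (NIH/3T3 clone, stable Gli1-Luc reporter; 2,000/well) were exposed to compounds for 24 hr at 37C, 5% CO2, compounds being added 4 hr post-plating.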
# [18] = A CellTox Green Cytotoxicity Assay to monitor cytotoxicity in HepG2 cells - 8 hour (AID 1224890); note: nearly all actives have a fitted effect of over 45% in size; note: potency is the fitted concentration of half-maximal effect
# Procedure, shortened: as §2
# Chain of Estrogen receptor (Homo sapiens) (P03372 whole entry, looked up): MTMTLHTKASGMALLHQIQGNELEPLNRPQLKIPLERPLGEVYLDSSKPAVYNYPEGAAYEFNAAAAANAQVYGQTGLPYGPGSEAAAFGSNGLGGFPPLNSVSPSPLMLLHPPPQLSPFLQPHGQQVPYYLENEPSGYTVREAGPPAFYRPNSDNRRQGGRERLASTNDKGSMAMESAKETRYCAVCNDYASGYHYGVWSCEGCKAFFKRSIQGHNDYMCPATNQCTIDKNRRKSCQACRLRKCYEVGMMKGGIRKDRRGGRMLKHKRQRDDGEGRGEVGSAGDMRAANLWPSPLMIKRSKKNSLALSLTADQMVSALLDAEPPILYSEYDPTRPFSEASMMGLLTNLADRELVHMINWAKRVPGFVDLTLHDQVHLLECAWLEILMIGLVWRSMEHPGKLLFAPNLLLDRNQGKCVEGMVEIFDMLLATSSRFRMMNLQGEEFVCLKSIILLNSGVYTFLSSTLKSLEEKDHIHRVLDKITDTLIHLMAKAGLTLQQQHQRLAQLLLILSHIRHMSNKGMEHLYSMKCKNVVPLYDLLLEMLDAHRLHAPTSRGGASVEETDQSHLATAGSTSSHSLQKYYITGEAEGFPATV
Structure (SMILES),Potency [1],Potency [2],Potency [3],Potency [4],Potency [5],Potency [6],Potency [7],Potency [8],Potency [9],Potency [10],Potency [11],Potency [12],Potency [13],Potency [14],Potency [15],Potency [16],Potency [17],Potency [18]
CC(Cl)CCl (centres undefined),inactive,inactive,inactive,inactive,inactive,inactive,inactive,inactive,inactive,inactive,inactive,inactive,inactive,inactive,inactive,inactive,inactive,–
CC(C)C(Nc1ccc(C(F)(F)F)cc1Cl)C(=O)OC(C#N)c1cccc(Oc2ccccc2)c1 (centres undefined),inactive,inactive,inactive,inactive,inactive,inactive,–,inactive,inactive,inactive,inactive,inactive,inactive,inactive,inactive,inactive,–,inactive
S=C=Nc1ccccc1,inactive,inactive,inactive,inactive,inactive,inactive,inactive,inactive,inactive,inactive,inactive,inactive,inactive,inactive,inactive,inactive,inactive,–
CCOC(=O)Cc1ccccc1,inactive,inactive,inactive,inactive,inactive,–,inactive,inactive,inactive,inactive,inactive,inactive,inactive,inactive,inactive,inactive,inactive,inactive
Nc1nc(N)nc(Cl)n1,inactive,inactive,inactive,inactive,inactive,inactive,inactive,inactive,inactive,inactive,inactive,–,–,inactive,inactive,inactive,inactive,inactive
CCC(C)c1cccc(C(C)CC)c1O (centres undefined),30.9 µM (active),inactive,19.5 µM (active),inactive,inactive,inactive,inactive,–,inactive,–,inactive,inactive,inactive,inactive,–,inactive,inactive,19.5 µM (active)
CCNS(=O)(=O)C(F)(F)C(F)(F)C(F)(F)C(F)(F)C(F)(F)C(F)(F)C(F)(F)C(F)(F)F,inactive,inactive,inactive,inactive,inactive,inactive,inactive,inactive,inactive,inactive,inactive,–,–,inactive,–,65.7 µM (active),inactive,inactive
BrCCCBr,inactive,inactive,inactive,inactive,inactive,inactive,inactive,inactive,inactive,inactive,inactive,–,–,inactive,inactive,inactive,inactive,inactive
